Records with an inconclusive call do not appear. Active and inactive are the calls of the source. The call rests on the fitted dose curve; in most records, active means well fitted curve in the direction sought with a large enough effect; inconclusive means small, poorly fitted or top-dose-only effect, or another doubt; inactive means no such curve, though single readings can be large; an effect the other way counts as inactive or inconclusive. Where a SMILES comes first, the peptide text is derived from it.
Key:
[1] = system: NIH3T3; test: qHTS assay to identify novel small-molecules to repurpose for Merkel cell carcinoma treatment (AID 1296009); settings: MCC and control cell lines, CellTiter-Glo viability, 72 h; at 44.8 µM (top of the series) unless noted; further: nearly all actives have a fitted effect of over 60% in size
Outline: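 Luminescence from CellTiter-Glo, read 10 min after addition at room temperature, reported viability following a 72 hr, 37 degree celsius treatment with NPC or MIPE compounds in titration; values normalized to plate controls.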

[2] = system: C33A; test: Primary qHTS to identify gynecologic anti-cancer compounds using libraries of approved drugs and bioactive compounds (AID 1345084); settings: Gynecologic cancer cell panel viability, ATPlite luminescence, 48 h; series mostly up to 57.5 µM; further: on the % scale 0 is the no-effect control and ±100 the full control effect; nearly all actives have a fitted effect of over 55% in size
Outline: (§1)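 Five-point cytotoxicity, 48 h drug exposure at 37 C, 5% CO2, on cells seeded 16 h beforehand. ATP content read by ATPlite luminescence.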

[3] = system: CAOV3; test: as above; settings: Gynecologic cancer cell panel viability, ATPlite luminescence, 48 h; series mostly up to 57.5 µM
Outline: as §1

[4] = system: CASKI; test: as above; settings: Gynecologic cancer cell panel viability, ATPlite luminescence, 48 h; series mostly up to 57.5 µM
Outline: as §1

[5] = system: Es-2; test: as above; settings: Gynecologic cancer cell panel viability, ATPlite luminescence, 48 h; series mostly up to 57.5 µM
Outline: as §1

[6] = system: HeLa; test: as above; settings: Gynecologic cancer cell panel viability, ATPlite luminescence, 48 h; series mostly up to 57.5 µM
Outline: as §1

[7] = system: Hek293T; test: as above; settings: Gynecologic cancer cell panel viability, ATPlite luminescence, 48 h, control line for the selectivity index; series mostly up to 57.5 µM
Outline: as §1

[8] = system: JEG-3; test: as above; settings: Gynecologic cancer cell panel viability, ATPlite luminescence, 48 h; series mostly up to 57.5 µM
Outline: as §1

[9] = system: OV90; test: as above; settings: Gynecologic cancer cell panel viability, ATPlite luminescence, 48 h; series mostly up to 57.5 µM
Outline: as §1

[10] = system: PA-1; test: as above; settings: Gynecologic cancer cell panel viability, ATPlite luminescence, 48 h; series mostly up to 57.5 µM
Outline: as §1

[11] = system: SKOV3; test: as above; settings: Gynecologic cancer cell panel viability, ATPlite luminescence, 48 h; series mostly up to 57.5 µM
Outline: as §1

[12] = system: Tov112D; test: as above; settings: Gynecologic cancer cell panel viability, ATPlite luminescence, 48 h; series mostly up to 57.5 µM
Outline: as §1

[13] = system: Tov-21-G; test: as above; settings: Gynecologic cancer cell panel viability, ATPlite luminescence, 48 h; series mostly up to 57.5 µM
Outline: as §1

[14] = Drug repurposing screens with cells derived from glioblastoma tumor samples (AID 1345199); settings: GBM patient neurospheres viability, ATP luminescence, 48 h; further: on the % scale 0 is the no-effect control and ±100 the full control effect; nearly all actives have a fitted effect of over 40% in size
Outline: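 Primary testing used CD133+ neurospheres from four GBM patients, seven concentrations, 48 h exposure and ATP-based viability; confirmation added three slower-growing patient lines.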

Cn1c(=O)cc(N2CCCC(N)C2)n(Cc2ccccc2C#N)c1=O (stereo not given)
inactive: outcome [1] | Potency [2] | Potency [3] | Potency [4] | Potency [5] | Potency [6] | Potency [7] | Potency [8] | Potency [9] | Potency [10] | Potency [11] | Potency [12]

COc1cc2c(cc1OC)CN(C(=O)[C@@H](NCc1ccncc1)C(C)(C)C)CC2
inactive: outcome [1] | Potency [2] | Potency [3] | Potency [4] | Potency [5] | Potency [6] | Potency [7] | Potency [8] | Potency [9] | Potency [10] | Potency [11] | Potency [13] | Potency [12]

C[C@H]1CN(C[C@H](Cc2ccccc2)C(=O)NCC(=O)O)CC[C@@]1(C)c1cccc(O)c1
inactive: outcome [1] | Potency [2] | Potency [3] | Potency [4] | Potency [5] | Potency [6] | Potency [7] | Potency [8] | Potency [9] | Potency [10] | Potency [11] | Potency [13] | Potency [12]

CCOc1nc2cccc(C(=O)OCc3oc(=O)oc3C)c2n1Cc1ccc(-c2ccccc2-c2noc(O)n2)cc1
inactive: outcome [1] | Potency [2] | Potency [3] | Potency [4] | Potency [5] | Potency [6] | Potency [7] | Potency [8] | Potency [9] | Potency [10] | Potency [11] | Potency [13] | Potency [12]

CNC(=O)O[C@H]1COc2ccc(N3CCN(C4COC4)CC3)cc2[C@@H]1NC(=O)c1ccc(F)cc1
inactive: outcome [1] | Potency [2] | Potency [3] | Potency [4] | Potency [5] | Potency [6] | Potency [7] | Potency [8] | Potency [9] | Potency [10] | Potency [13] | Potency [12]

C=C1CCC2C(C)(C)CC(=O)CC2(C)C1CCC(C)CCOC(C)=O (stereo not given)
inactive: outcome [1] | Potency [2] | Potency [3] | Potency [4] | Potency [5] | Potency [6] | Potency [7] | Potency [8] | Potency [9] | Potency [10] | Potency [13] | Potency [12]

CCC(=O)NS(=O)(=O)c1ccc(-c2c(-c3ccccc3)noc2C)cc1
inactive: outcome [1] | Potency [2] | Potency [3] | Potency [4] | Potency [5] | Potency [6] | Potency [7] | Potency [8] | Potency [9] | Potency [10] | Potency [11] | Potency [13] | Potency [12] | activity, negative = cell killing ([14]; at 45.9 µM (top of the series), tumour line B) 0.0321% | activity, negative = cell killing ([14]; at 45.9 µM (top of the series), tumour line D) 8.31% | activity, negative = cell killing ([14]; at 46 µM (top of the series), tumour line A) -24% | activity, negative = cell killing ([14]; at 46.1 µM (top of the series), tumour line C) -3.29%

COc1cc(COC2OC(CO)C(O)C(O)C2O)cc(OC)c1O (stereo not given)
inactive: outcome [1] | Potency [2] | Potency [4] | Potency [5] | Potency [6] | Potency [7] | Potency [8] | Potency [9] | Potency [10] | Potency [11] | Potency [13] | Potency [12]

C=CC(C)(O)CC/C=C(/C)C(=O)OC1C(OC2OCC(OC3OC(CO)C(O)C(O)C3O)C(OC3OCC(O)C(OC4OC(C)C(O)C(O)C4O)C3O)C2O)COC(OC(=O)C23CCC(C)(C)CC2C2=CCC4C5(C)CCC(OC6OC(CO)C(OC7OC(CO)C(O)C(OC8OCC(O)C(O)C8O)C7O)C(O)C6O)C(C)(C)C5CCC4(C)C2(C)CC3O)C1O (stereo not given)
inactive: outcome [1] inactive [at 4.96 µM] | activity change, negative = cytotoxicity [2] 1.13% [at 6.55 µM] | activity change, negative = cytotoxicity [4] 8.91% [at 6.55 µM] | activity change, negative = cytotoxicity [5] -0.338% [at 6.55 µM] | activity change, negative = cytotoxicity [6] 1.37% [at 6.55 µM] | activity change, negative = cytotoxicity [7] -23.4% [at 6.55 µM] | activity change, negative = cytotoxicity [8] -0.642% [at 6.55 µM] | activity change, negative = cytotoxicity [9] -1.5% [at 6.55 µM] | activity change, negative = cytotoxicity [10] 6.35% [at 6.55 µM] | activity change, negative = cytotoxicity [11] 24.3% [at 6.55 µM] | activity change, negative = cytotoxicity [13] 1.46% [at 6.55 µM] | activity change, negative = cytotoxicity [12] 0.487% [at 6.55 µM]

C[C@@H](O)[C@H](N)C(=O)N1CCC[C@H]1C(=O)N1CCC[C@H]1C(=O)N[C@H](C(N)=O)[C@@H](C)O (H-TPPT-NH2)
inactive: outcome [1] inactive [at 9.27 µM] | activity change, negative = cytotoxicity [2] 10.5% [at 11.6 µM] | activity change, negative = cytotoxicity [4] 7.08% [at 11.6 µM] | activity change, negative = cytotoxicity [5] -3.74% [at 11.6 µM] | activity change, negative = cytotoxicity [6] 8.64% [at 11.6 µM] | activity change, negative = cytotoxicity [7] 17.1% [at 11.6 µM] | activity change, negative = cytotoxicity [8] -0.985% [at 11.6 µM] | activity change, negative = cytotoxicity [9] -0.207% [at 11.6 µM] | activity change, negative = cytotoxicity [10] -4.12% [at 11.6 µM] | activity change, negative = cytotoxicity [13] 0.205% [at 11.6 µM] | activity change, negative = cytotoxicity [12] 6.35% [at 11.6 µM]

C=C[C@H]1[C@H](O[C@@H]2O[C@H](CO)[C@@H](O)[C@H](O)[C@H]2O)OC=C2C(=O)OCC[C@]21O
inactive: outcome [1] | Potency [2] | Potency [4] | Potency [5] | Potency [6] | Potency [7] | Potency [8] | Potency [9] | Potency [10] | Potency [11] | Potency [13] | Potency [12]

CCOC(=O)Nc1nc2ccccc2[nH]1
inactive: outcome [1] | Potency [2] | Potency [4] | Potency [5] | Potency [6] | Potency [7] | Potency [8] | Potency [9] | Potency [10] | Potency [11] | Potency [13] | Potency [12]

Cc1c(N2C(=O)c3ccc(C(=O)O)cc3C2=O)c(=O)n(-c2ccccc2)n1C
inactive: outcome [1] | Potency [2] | Potency [4] | Potency [5] | Potency [6] | Potency [7] | Potency [8] | Potency [9] | Potency [10] | Potency [11] | Potency [13] | Potency [12]

COC(=O)C1=C[C@@H](O)[C@@H](O)[C@H](O[C@@H]2O[C@H](COC(=O)/C=C/c3ccccc3)[C@@H](O)[C@H](O)[C@H]2O)C1
inactive: outcome [1] inactive [at 17.4 µM] | Potency [2] | Potency [4] | Potency [5] | Potency [6] | Potency [7] | Potency [8] | Potency [9] | Potency [10] | Potency [11] | Potency [13] | Potency [12]

From PubChem BioAssay (NCATS)
